Source: PubChem (National Center for Advancing Translational Sciences (NCATS))
The list is not random: actives were taken first. Their share in the collection is about 7.5%.
ELG1 genotox: genotoxicity induction in ELG1-luciferase HEK293T cells. HEK293T ELG1-luciferase reporter, luminescence, 16 h. Potency, µM (series often up to 46 µM), without a hit: at the top dose activity change, positive = activation, usual class: activators. 330,000 compounds, 1.3% hits. AID 504466; note: % of control where 0% means no effect; nearly all actives have a fitted effect of over 60% in size
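Cells (2,000/well) expressing the ELG1-luciferase fusion are dosed by pin tool and kept 16 hr at 37 °C, 5% CO2. Signal comes from ONE-Glo luciferase reagent after 30 min at room temperature.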
Rab9 promoter act: activates the Rab9 promoter | 320,000 compounds, 2.8% hits | Huh7 Rab9 promoter-luciferase reporter, luminescence, 24 h | Potency, µM (highest dose often 9.22 µM), for the others: at the top dose activation, negative = inhibition, actives largely listed as activators; note: % of control where 0% means no effect; nearly all actives have a fitted effect of over 60% in size
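Huh7 reporter line, Rab9 promoter upstream of luciferase. Compound exposure 24 h at 37 °C in reduced-serum medium with 10% FBS. Read-out: luminescence.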
KinaseGlo FLuc: Kinase-Glo luciferase inhibition (counter-screen); AID 1379; Q27757; Potency, µM (series often up to 38.3 µM), for the others: at the top dose activity change, negative = inhibition, most hits filed as inhibitors; 200,000 compounds, 0.28% hits; Kinase-Glo luciferase, ATP luminescence, 8 min; note: % is set by controls: 0 for no effect and ±100 for the full control effect; nearly all actives have a fitted effect of over 60% in size
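Light output from Kinase-Glo luciferase with luciferin and 10 uM ATP in 50 mM imidazole pH 7.2, KCl, MgCl2, Tween 20, BSA; compound pin-delivered, 8-min ambient incubation, then luminescence read.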
FLuc modulator: firefly luciferase modulation, counter-screen for miR-21 project; AID 588342; purified FLuc, Km substrates, luminescence inhibition; Potency, µM (series often up to 57.5 µM), inactives show at the highest dose activity change, negative = inhibition, actives largely listed as inhibitors; 360,000 compounds, 6.9% hits;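 note: plate controls were vehicle for no effect and reference inhibitor for full effect; nearly all actives have a fitted effect of over 55% in size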
Target sequence (P08659 whole entry, looked up): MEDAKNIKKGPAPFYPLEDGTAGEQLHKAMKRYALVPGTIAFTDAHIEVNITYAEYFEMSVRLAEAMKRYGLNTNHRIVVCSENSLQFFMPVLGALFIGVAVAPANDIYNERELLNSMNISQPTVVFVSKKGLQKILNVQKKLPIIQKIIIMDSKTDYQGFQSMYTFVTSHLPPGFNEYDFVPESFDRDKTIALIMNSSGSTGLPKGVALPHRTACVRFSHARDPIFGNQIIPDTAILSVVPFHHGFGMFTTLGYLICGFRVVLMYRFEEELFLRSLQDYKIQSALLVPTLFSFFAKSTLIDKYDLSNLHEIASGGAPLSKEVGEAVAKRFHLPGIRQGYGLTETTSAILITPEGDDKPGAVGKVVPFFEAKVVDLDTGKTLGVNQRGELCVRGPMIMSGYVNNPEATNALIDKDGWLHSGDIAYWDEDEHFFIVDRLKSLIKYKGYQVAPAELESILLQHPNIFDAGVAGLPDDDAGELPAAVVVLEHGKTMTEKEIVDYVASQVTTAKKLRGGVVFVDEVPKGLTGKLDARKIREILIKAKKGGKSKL
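Biochemical qHTS of compounds, final roughly 60 µM downward over six points, against 10 nM purified firefly luciferase using Km concentrations of substrates (10 uM D-luciferin, 10 uM ATP) in Tris acetate pH 7.5 buffer; luminescence output.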
NPC1 prom act: NPC1 promoter activation. AID 485313. 320,000 compounds, 2.4% hits. Huh7 NPC1 promoter luciferase reporter, 24 h. Potency, µM (highest dose often 9.22 µM), for inactives: top-dose activation, usual class: activators; note: % of control where 0% means no effect; nearly all actives have a fitted effect of over 60% in size
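Compounds in DMSO were transferred onto Huh7 NPC1-luciferase reporter cells pre-incubated 2 h; after 24 h at 37 °C, Amplite reagent was dispensed and luminescence recorded 10 min later.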
SMN2 splice up: SMN2 splice variant enhancement; 210,000 compounds, 2.8% hits; HEK293 SMN2-luciferase splicing reporter, luminescence, 30-36 h; Potency, µM (series often up to 46.1 µM), for inactives: top-dose activity change, positive = activation, most hits filed as activators; AID 1458; note: % of control where 0% means no effect; nearly all actives have a fitted effect of over 55% in size
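qHTS luciferase splicing reporter: luminescence rises when SMN2 exon 7 is included in transfected HEK293 cells. Compound exposure lasted 30-36 h at 37C, with 4.5 mM final sodium butyrate as control, followed by a ONE-Glo read.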
* marks the source's active call; other numbers are inactive results; u = inconclusive; x = no result given; [ ] = dose if it differs, or a comment. Calls come from the whole dose curve; as a rule, active = well fitted curve in the direction sought with a large enough effect; inconclusive = small, poorly fitted or top-dose-only effect, or another doubt; inactive = no such curve, though single readings can be large; an effect the other way counts as inactive or inconclusive. Potency is the fitted concentration of half-maximal effect.

SMILES	ELG1 genotox	Rab9 promoter act	KinaseGlo FLuc	FLuc modulator	NPC1 prom act	SMN2 splice up
Nc1c(C(=O)NCc2ccc3c(c2)OCO3)nnn1-c1ccc(OC(F)(F)F)cc1	1%	11%	-1%	-3%	7%	-44%
O=C(N/N=C/c1ccc[nH]1)c1sc2ccccc2c1Cl	17%	-8%	-8%	7.6µM*	-8%	-24%
CCC(=O)Nc1cccc(C2=NOC3(C2)C[C@@H](C(N)=O)N(C(=O)c2cc([N+](=O)[O-])cc([N+](=O)[O-])c2)C3)c1 (stereo partly specified)	2%	-6%	x	-2%	-3%	x
O=C(/C=C/c1ccco1)N(Cc1cccc(F)c1)C1CCS(=O)(=O)C1 (stereo unspecified)	1%	0%	x	4%	2%	x
COC(=O)[C@H](COC(C)(C)C)NC(=O)O[C@@H]1C(=O)c2cc(Br)ccc2O[C@H]1c1cccc(OC)c1	x	x	-1%	x	x	8%
O=C(Nc1noc2ccccc12)c1ccc(F)cc1	x	x	x	2.1µM*	x	u
Cc1cc(C)c2c(=O)n(CC(=O)Nc3ccc(Br)c(C)c3)sc2n1	0%	0%	x	8.5µM*	1%	x
COc1cc(/C=N/Nc2ccc(C(F)(F)F)cn2)ccc1O	16%	11%	1%	u	1%	25%
N/C(=N\OC(=O)c1ccc(F)cc1)c1ccccc1	u	u	8.9µM*	0.17µM*	u	5%
CCCOc1ccc(/C=N/NC(=O)CSc2ccccn2)cc1OC	13%	u	x	11µM*	2%	x
Cc1ccc(NC(=O)CCc2c(C)nn(-c3ccc(N4CCCCC4)nn3)c2C)cc1F	u	4µM*	x	3.4µM*	2µM*	x
Oc1ccc(-c2nc(-c3ccc(O)c(O)c3)cs2)cc1	u	5%	-8%	15µM*	-4%	20µM*
CCOc1ccc(NC(=O)COc2ccc3c(c2)OCO3)cc1	15%	-3%	x	-18%	0%	x
Cc1cc(C)c2c(SCc3ccc(Cl)cc3Cl)nc(N)nc2n1	x	x	-3%[7.66 µM]	x	x	-1%[9.22 µM]
COc1cc2ccccc2cc1C(=O)Nc1ccccc1Cl	u	26%	x	3.4µM*	u	x
O=[N+]([O-])c1ccc(Nc2ccccc2)nc1	5%	2%	4%	-3%	-1%	3%
Clc1ccc(Nc2ncnc3c2cnn3-c2ccccc2)cc1	12µM*	u	2%	13µM*	u	43%
COc1ccccc1N1CCN(C(=O)c2cc(-c3ccc4c(c3)OCO4)on2)CC1	-6%	-1%	0%	u	1%	8%
Cc1ccc(Nc2nnc(SCC(=O)NCc3ccco3)s2)cc1	1%	6%	-8%	13µM*	21%	8%
CCCCOC(=O)Nc1cccc(C(=O)OCC)c1	u	0.32µM*	-3%	u	0.22µM*	u
COc1ccccc1CNC(=O)COC(=O)c1ccccc1SCC(=O)N1CCCC1	8%	-4%	x	u	-2%	x
Cc1ccc(NC(=O)Nc2cccnc2)cc1Cl	u	28%	x	4.8µM*	u	x
Cc1cc(NC(=O)NCc2ccccc2)c(=O)n(Cc2ccc(F)cc2)c1	3%	5%	x	1.7µM*	-3%	x
CC(=O)c1c(C)[nH]c(C(=O)OCCOc2ccccc2)c1C	u	0.32µM*	4%	0.54µM*	0.32µM*	-56%
COc1ccc(OCC(=O)N/N=C(\C)c2ccc(-n3ccnc3)cc2)cc1	0%	-3%	-4%	6µM*	1%	-19%
COCCNC(=O)[C@H]1N2C(=O)c3ccccc3C2SC1(C)C (stereo partly specified)	-1%	-2%	x	-3%	0%	x
COc1cc(CNc2ccc(C)c(C)c2)cc(OC)c1OC	17%	-12%	1%	-14%	-35%	-2%
CS(=O)(=O)N(CC(=O)Nc1ccc2c(c1)OCO2)c1ccccc1	8%	0%	-3%	3%	1%	-7%
O=C(O)c1ccc(N/N=C/C=C/c2ccccc2)cc1	u	0.25µM*	x	0.6µM*	0.32µM*	x
CCOc1ccc(C(=O)Nc2onc3c2CCCC3)cc1	x	x	x	0.3µM*	x	2.8µM*
